Data from PubChem BioAssay AID1209 (Sanford-Burnham Center for Chemical Genomics, 2008).
Out of some 190,000 compounds screened, about 810 (0.43%) were called active. The sample as a whole holds a higher share of actives than the screen did. Values without a mark were called inactive. Rule as the data show it: active = inhibition above about 50%; inactive = the rest.

molecular target: Mannose-6-phosphate isomerase (Homo sapiens) (UniProt P34949); assay: inhibitors of human PMI, primary screen, biochemical, fluorescence intensity, coupled assay (AID 1209); conditions: purified PMI enzyme, at 20 µM, hits give high values;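 also: plate controls were DMSO vehicle for no effect and wells lacking substrate for full effect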
Sequence (P34949 whole entry, looked up): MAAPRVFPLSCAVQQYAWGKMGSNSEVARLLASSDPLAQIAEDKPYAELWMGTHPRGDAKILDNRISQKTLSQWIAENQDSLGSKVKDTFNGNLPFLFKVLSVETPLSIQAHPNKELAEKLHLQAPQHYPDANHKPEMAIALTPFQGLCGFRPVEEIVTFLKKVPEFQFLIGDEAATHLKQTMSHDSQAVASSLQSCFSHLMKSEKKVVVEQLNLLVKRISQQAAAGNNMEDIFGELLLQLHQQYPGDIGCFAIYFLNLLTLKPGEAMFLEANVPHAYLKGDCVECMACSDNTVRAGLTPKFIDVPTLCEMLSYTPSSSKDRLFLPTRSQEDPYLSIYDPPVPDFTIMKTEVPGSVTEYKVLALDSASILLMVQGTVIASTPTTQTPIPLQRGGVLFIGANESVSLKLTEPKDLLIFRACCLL

| Compound | inhibition |
| --- | --- |
| CN(/N=C/c1ccco1)C1=NS(=O)(=O)c2ccccc21 | 10.9% |
| CC1=C(C(N)=O)C(c2cccs2)NC(=S)N1 (centres undefined) | -11.8% |
| CC(NC(=O)C(=O)N/N=C\c1cccc([N+](=O)[O-])c1)c1ccccc1 (centres undefined) | 10.5% |
| COc1ccc(N=Nc2cnc(C)nc2-c2ccccc2)cc1 | 3.6% |
| CCN(CC)S(=O)(=O)c1ccc(NC(=O)c2cc(-c3cccs3)nc3ccccc23)cc1 | -4.8% |
| CCOc1ccccc1NC(=O)CCS(=O)(=O)c1cccc2nonc12 | 0.7% |
| COC(=O)Cc1cn(-c2ncc(C(F)(F)F)cc2Cl)c2ccccc12 | 1.6% |
| Clc1ccc(-c2ccc(/C=N/Nc3cc(N4CCOCC4)nc(N4CCOCC4)n3)o2)cc1 | 47.2% |
| OCCNCc1cc(Br)ccc1OCc1ccc(Cl)cc1 | 10.8% |
| Cc1cccc(/C(N)=N/OC(=O)C23CC4CC(CC(C4)C2)C3)c1 | 9% |
| CCn1c(SCC(=O)N/N=C/c2ccc(OC)c(OC)c2)nc2ccccc21 | 8.4% |
| COC(=O)C1=C(C)NC(C)=C([N+](=O)[O-])C1c1ccccc1C(F)(F)F (centres undefined) | -1.2% |
| COC(=O)C1=C(C)N(Cc2ccco2)C(=O)/C1=C\c1ccc([N+](=O)[O-])cc1 | -16.2% |
| Cc1cc(=O)n2cccc(O)c2n1 | 71% (active) |
| Brc1cccc(-c2n[nH]c(-c3ccccc3)n2)c1 | 18.9% |
| Cc1nn(C2CCS(=O)(=O)C2)c(Cl)c1/C=C/C(=O)OCC(=O)Nc1ccccc1[N+](=O)[O-] (centres undefined) | 18.2% |
| C[C@@](Cc1ccc(O)c(O)c1)(NN)C(=O)O | 12.9% |
| CCSc1nnc2nc(C)cc(C)n12 | 7.6% |
| Cc1nn(-c2ccccc2)c(N)c1Sc1cccc([N+](=O)[O-])c1 | 5.2% |
| O=C(CCC1CCCCC1)NCCN1C2=NC[C@H](Cc3ccc(O)cc3)N2C[C@H]1Cc1ccc(O)cc1 | 5% |
| COC(=O)c1ccc(NC(=S)NCCCN2CCCC2=O)cc1 | -0.7% |
| COC(=O)[C@H](CC(C)C)NC(=O)CCc1nnc(COc2ccccc2)o1 | -1.7% |
| Oc1c(/C=N/c2ncn[nH]2)ccc2ccccc12 | 14.9% |
| Cc1snc(SCC(=O)c2ccc(Cl)cc2)c1C#N | 56.7% (active) |
| O=C1Nc2ccccc2C(O)(C(=O)NCc2ccco2)N1c1ccccc1 (centres undefined) | 1.5% |
| O=Cc1cn(-c2ccc(F)cc2)c2ccccc12 | 4.3% |

| Compound | inhibition |
| --- | --- |
| CCCCc1nc(Cl)c(C#N)c2c1CSC(C)(C)C2 | 13.1% |
| CCCNS(=O)(=O)c1ccc(OCC(=O)Nc2ccccc2F)cc1 | -1.4% |
| CCOc1cc(CNc2ccc3[nH]c(=O)[nH]c3c2)ccc1OCC(=O)NC(C)(C)C | 75% (active) |
| COc1cc(CNn2c(C)n[nH]c2=S)cc(Cl)c1OCc1ccccc1 | 16.3% |
| C=CCOc1ccc(CNc2ccc3[nH]c(=O)[nH]c3c2)cc1OC | 81.1% (active) |
| NS(=O)(=O)c1ccc(NCc2c(F)cccc2Cl)cc1 | -1.9% |
| CCOC(=O)C1C(c2ccc(O)c(O)c2)NC(=S)NC1(O)C(F)(F)F (centres undefined) | 61.7% (active) |
| COc1ccc2c(c1)-c1nc(N)sc1CC2 | 73.3% (active) |
| COc1ccc(C2(O)CCN(C(=O)c3c(F)cccc3F)CC2)cc1 | 2.8% |
| Cc1cc2nc[nH]c2cc1[N+](=O)[O-] | 4% |
| CCOC(=O)c1c(N)sc(N)c1C(=O)OCC | 60.1% (active) |
| COc1cc2c(cc1OC)C1=C(C#N)CN(CC(=O)O)CN1CC2 | 70.5% (active) |
| COCCN=c1scc(-c2cccs2)n1/N=C(\C)c1ccco1 | -16.8% |
| CCc1onc(C)c1C(=O)O | -13.1% |
| CCOC(=O)N1CCN(C(c2cccnc2)c2ccc3cccnc3c2O)CC1 (centres undefined) | 60.4% (active) |
| CCOC(=O)c1c(NC(=S)Nc2ccc(Cl)cc2)sc(C)c1C | -3.5% |
| CC(C)Oc1ccc(OCCn2c(=S)[nH]c3c(N)ncnc32)cc1 | 54.9% (active) |
| CC(=O)Nc1ccc(C)c([N+](=O)[O-])c1 | -6.2% |
| CC1=CC(C)(C)Nc2ccc(OC(=O)CN3C(=O)CCC3=O)cc21 | 22% |
| O=C1Nc2ccccc2C12OCCO2 | -6.7% |
| COC(=O)C1=NN(c2ccccc2)C2(S1)SC(C(C)=O)=C(C)N2c1ccccc1 (centres undefined) | 9.2% |
| CCOC(=O)Cc1csc(NC(=O)c2cc(=O)c3ccccc3o2)n1 | -7.8% |
| O=C(O)c1ccc(-c2nc(-c3ccccc3)cs2)cc1 | -11.3% |
| Cc1ccc2c(c1)C(=O)CCN2 | -1.2% |
| Cc1ccc(NC(=O)C2=C(O)c3sccc3N(C)S2(=O)=O)cc1 | 1.9% |
| O=C1CCC/C1=C/Nc1ccc2c(c1)OCO2 | 26.9% |

| Compound | inhibition |
| --- | --- |
| CCCOc1ccc(C2/C(=C(/O)c3ccc(F)cc3)C(=O)C(=O)N2CCCN(C)C)cc1 (centres undefined) | 16.2% |
| Cc1cc(C)nc(NC(=O)c2c(-c3c(Cl)cccc3Cl)noc2C)n1 | 9.1% |
| CC(NC(=O)c1ccc2c(c1)OCCO2)C(=O)O (centres undefined) | -5.6% |
| Cc1nn(CC(=O)NCCc2ccccc2)c(C)c1[N+](=O)[O-] | 2.6% |
| COC(=O)c1ccc[n+](CC(=O)c2ccc(Br)cc2)c1 | -34.8% |
| CCCCNC(=S)NNC(=O)c1csc(C)c1CC | -8.1% |
| CC(C)c1ccc(S(=O)(=O)/N=C2/C=C(Sc3ncn[nH]3)C(=O)c3ccccc32)cc1 | 95.1% (active) |
| OCCCNC(=S)Nc1ccc2nccnc2c1 | -2.7% |
| COc1cc2c(cc1/C=C/C(=O)O)OC(C)C2 (centres undefined) | 9.4% |
| C/C(=C\C(=O)OCC(=O)NCc1ccccc1)C(=O)OCC(=O)NCc1ccccc1 | 6% |
| COc1ccc(S(=O)(=O)NCCSCc2ccco2)cc1 | 8.5% |
| CCCC(=O)N(c1ccc2oc(=O)sc2c1)S(=O)(=O)c1cccs1 | 3.6% |
| CCOC(=O)NC(=O)/C(C#N)=C\c1ccccc1 | 52.6% (active) |
| CCOC(=O)CNC(=S)n1ncnc1N | -9.1% |
| CCOC(=O)COn1c(=O)c(C)[n+]([O-])c2ccccc21 | 4.8% |
| Cc1ccc(S(=O)(=O)N2CCCC2C(=O)Nc2nccs2)cc1 (centres undefined) | -9.8% |
| Oc1c(C(c2ccccc2)N2CCCCC2)sc2ncnn12 (centres undefined) | -8.5% |
| COc1ccc(N2CSC3=C(C#N)C(c4cc(OC)ccc4OC)CC(=O)N3C2)c(OC)c1 (centres undefined) | 53.4% (active) |
| COc1ccc(OC)c(NC(=O)CCNS(=O)(=O)c2cccs2)c1 | 0.3% |
| CCOC(=O)C1C(c2ccc(O)c(OC)c2)NC(=S)NC1(O)C(F)(F)F (centres undefined) | -3% |
| NC1=NC(=Nc2ccc(Br)cc2)c2ccccc21 | -7.2% |
| Cc1ccc(NC(=S)Nc2cccc3cnccc23)cc1 | 80.1% (active) |
| CNc1nc2[nH]c(=O)c3c(c2s1)OC(N)=C(C#N)C3c1ccccc1 (centres undefined) | 43.5% |
| CNc1ccc2nnc(C(F)(F)C(F)(F)C(F)(F)F)n2n1 | -0.7% |
| Cc1ccc(CNC(=O)c2cncc(Br)c2)cc1 | 10.4% |
| FC(F)(F)c1cc(-c2ccc(Cl)cc2)nc2ncnn12 | -7.2% |

| Compound | inhibition |
| --- | --- |
| COc1cc(NC(=S)Nc2cccnc2)cc(OC)c1 | 55.4% (active) |
| Cc1ccc(-c2nnc(SCC(=O)NC3CCS(=O)(=O)C3)nc2-c2ccc(C)cc2)cc1 (centres undefined) | 3.8% |
| COc1ccc([N+](=O)[O-])cc1NC(=O)CCN1CCN(C)CC1 | -0.2% |
| CC1(C)c2ssc(=S)c2-c2ccccc2N1C(=O)CSC1=NCCS1 | 14.3% |
| Cc1c(Cc2ccccc2)c(=O)oc2c(O)c(O)ccc12 | 77.6% (active) |
| O=C(OCn1nnc2ccccc2c1=O)C1COc2ccccc2O1 (centres undefined) | 12.1% |
| COc1cc(C(=S)NCc2ccccc2)cc(Br)c1O | 68.6% (active) |
| COc1ccc(Cn2c(C)c(C)c(C#N)c2NC(=O)Nc2cccc(C)c2)cc1 | -1.9% |
| Nc1nonc1-c1noc(N2CCCCC2)n1 | 6% |
| O=C(NCCc1c[nH]c2ccccc12)C(=O)NCC1OCCN1S(=O)(=O)c1ccc(Cl)cc1 (centres undefined) | 10% |
| CCc1cccc(C)c1NC(=S)NCC1CCN(c2ccc(OC)cc2)C1 (centres undefined) | 55% (active) |
| CCC(c1nnnn1Cc1cccs1)N1CCN(C2CCCC2)CC1 (centres undefined) | 0% |
| O=C(Nc1ccc(N2CCCC2)c(Cl)c1)c1ccccc1[N+](=O)[O-] | -3.5% |
| O=C(c1cccnc1)N1N=C(C2CCCCC2)CC1(O)C(F)(F)F (centres undefined) | -7.1% |
| CCc1ccc(NC(=O)c2cc(C)on2)cc1 | 6.1% |
| CCOc1ccc(Cn2nnc(C(=O)Nc3cc(C)cc(C)c3)c2N)cc1 | 18.5% |
| Cc1ccc(NCCC(=O)c2cccc([N+](=O)[O-])c2)c(C)c1 | 55.7% (active) |
| CC1(C)Cc2nc3sc4c(=O)n(Cc5ccccc5)cnc4c3cc2CS1 | -8.6% |
| O=C(/C=C/Sc1ccccc1)c1ccc(Cl)cc1 | -10% |
| COC(=O)/C(C(C)=O)=C(\C=C\N(C)C)N(C)C | 1% |
| Cc1nn(Cc2ccc(F)cc2)c(C)c1NC(=O)c1cc2ncc(Br)cn2n1 | 6.4% |
| Cc1ccc(-c2cn3c(n2)SCC3)cc1 | -3.8% |
| CC12c3ccccc3C(c3ccccc31)C1C(=O)N(Cc3cccnc3)C(=O)[C@H]12 (some centres undefined) | 4.1% |
| CCOc1ccccc1NC(=O)C1CCN(S(=O)(=O)c2c(C)nn(C)c2C)CC1 | 112% (active) |
| COc1cc(C(=S)N2CCCC2)cc(Cl)c1O | 4.8% |
| COc1cc(C(=S)N2CCN(c3ccccc3Cl)CC2)cc(O)c1O | 67.5% (active) |
